{"source": "PubChem BioAssay (NCATS)", "note": "Results filed as inconclusive are left out. The source made the active and inactive calls. Calls come from the whole dose curve. Residues, ends and D or L forms follow the SMILES beside them. *: point of attachment. Octanoyl = CCCCCCCC(=O)*"}
{"assay": "qHTS for inhibitors of Rabies Virus screened against the NCATS CANVASS Library (AID 1347402); note: 0% is about no effect", "conditions": "Rabies virus infection cell assay; series mostly up to 45.9 µM; activity change, negative = inhibition: at the top concentration"}
{"smiles": "C[C@@]12CCC[C@@](C)(C(=O)O)[C@H]1C[C@@H](O)[C@@]13C[C@@H](CC[C@@H]21)[C@](C)(O)C3", "activity change, negative = inhibition": "14.1% (inactive)"}
{"smiles": "CCCCCCCC(=O)N[C@@H](CC(C)C)C(=O)N[C@H](C=O)CCC(=O)O", "note": "(Octanoyl-Leu-Glu-aldehyde)", "activity change, negative = inhibition": "-4.61% (inactive)"}
{"smiles": "O=Cc1ccc2n1C[C@]1(OC2)O[C@H](CO)[C@@H](O)[C@@H]1O", "activity change, negative = inhibition": "-12.4% (inactive)"}
{"smiles": "CCCCCCC[C@@H](C/C=C/CCC(=O)NCCc1c[nH]c2ccccc12)OC", "activity change, negative = inhibition": "-30.3% (inactive)"}
{"smiles": "CC(=O)c1c(C)cc2c(c1O)C(=O)c1c(O)cc(O)cc1C2=O", "activity change, negative = inhibition": "4.1% (inactive)"}
{"smiles": "CC1=CC[C@@]2(C[C@@H]1O)[C@@H](C(=O)O)CC[C@H]2C(C)C", "activity change, negative = inhibition": "-17.5% (inactive)"}
{"smiles": "COc1cc2c(c(O)c1O)C(=O)c1c(coc1C)C2=O", "activity change, negative = inhibition": "-13.2% (inactive)"}
{"smiles": "C=C1C[C@@]23C=CC(=O)[C@@](C)(CCC(=O)Nc4c(OC5O[C@H](CO)[C@@H](O)[C@H](O)[C@H]5O)ccc(C(=O)O)c4O)C2C[C@@H]1CC3", "note": "(some centres undefined)", "activity change, negative = inhibition": "7.66% (inactive)"}
{"smiles": "O=C1C[C@@H](c2ccc(O)c(-c3c(O)cc(O)c4c3O[C@H](c3ccc(O)cc3)CC4=O)c2)Oc2cc(O)cc(O)c21", "activity change, negative = inhibition": "-7.3% [at 27.4 µM] (inactive)"}
{"smiles": "CCC(C)=C1OC(=O)[C@H](C)[C@H](O)[C@H](Cc2cccnc2)NC(=O)C(NC(=O)c2ncccc2O)C(C)OC1=O", "note": "(some centres undefined)", "activity change, negative = inhibition": "-2.69% (inactive)"}
{"smiles": "CO[C@@H]1[C@H](O)[C@@H](C)O[C@@H](OC[C@@H]2C(C)OC(=O)/C=C/[C@H](C)C(O[C@@H]3O[C@H](C)CC4(OC(=O)O[C@@H]4C)C3O)[C@@H](C)CC(C)C(=O)CC[C@H]3OC23)[C@@H]1OC", "note": "(some centres undefined)", "activity change, negative = inhibition": "-1.19% (inactive)"}
{"smiles": "COC(=O)[C@@]12Oc3cccc(O)c3C(O)=C1C(=O)C[C@H](C)[C@H]2O", "activity change, negative = inhibition": "3.52% [at 91 µM] (inactive)"}
{"smiles": "CC(C)=CCCC(C)(O)[C@H]1CC=C(C)C(O)C1", "note": "(some centres undefined)", "activity change, negative = inhibition": "0.373% (inactive)"}
{"smiles": "CC(C)=CCC[C@]12c3cc4c(cc3CC[C@@]1(C)[C@H](C)CC[C@@H]2O)[nH]c1ccccc14", "activity change, negative = inhibition": "-2.51% (inactive)"}
{"smiles": "O=C1c2c(O)cc(O)cc2OC(c2ccc(O)cc2)C1O", "note": "(centres undefined)", "activity change, negative = inhibition": "-19% (inactive)"}
{"smiles": "CCCCCCCCCCCCCCCC(=O)OC/C=C(\\C)CCCC(C)CC(C)C(C)C", "note": "(centres undefined)", "activity change, negative = inhibition": "26.9% (inactive)"}
{"smiles": "O=c1cc(-c2ccc(O)cc2)oc2c([C@@H]3OC(CO)[C@H](O)[C@@H](O)[C@H]3O)c(O)cc(O)c12", "note": "(some centres undefined)", "activity change, negative = inhibition": "9.44% (inactive)"}
{"smiles": "C=C1C[C@@]23C=CC(=O)[C@@](C)(CCC(=O)Nc4c(O)ccc(C(=O)O)c4O)C2C[C@@H]1CC3O", "note": "(some centres undefined)", "activity change, negative = inhibition": "3.39% (inactive)"}
{"smiles": "CC(=O)NC[C@@H]1O[C@H](CC/C=C(C)/C(C)=C/C=O)[C@H](C)C[C@H]1O", "activity change, negative = inhibition": "5.68% (inactive)"}
{"smiles": "CC(=O)O[C@H]1c2ccccc2-c2c3c(cc4c2[C@@H]1N(C(C)=O)CC4)OCO3", "activity change, negative = inhibition": "-30.6% (inactive)"}
{"smiles": "C[C@H]1C[C@@H]([C@@H]2CC[C@]34O[C@H](CC[C@@]35C[C@H](C)C(=O)O5)CN24)OC1=O", "activity change, negative = inhibition": "2.14% (inactive)"}
{"smiles": "C[C@]12CC[C@]3(C1)[C@H](CC2=O)CC(OC(=O)c1ccccc1)[C@H]1[C@@](CO)(C(=O)O)CCC[C@@]13C", "note": "(some centres undefined)", "activity change, negative = inhibition": "-3.93% (inactive)"}
{"smiles": "Oc1ccc([C@H]2Oc3ccc(/C=C/c4cc(O)cc(O)c4)cc3C2c2cc(O)cc(O)c2)cc1", "note": "(some centres undefined)", "activity change, negative = inhibition": "8.64% (inactive)"}
{"smiles": "CC[C@@H]1C[C@@]2(CC)OC(=O)[C@@]3(CC)[C@H](CC)[C@@H]1[C@@H]23", "activity change, negative = inhibition": "-2.6% (inactive)"}
{"smiles": "C=C1C[C@@]23C=CC(=O)[C@@](C)(CCCC(C)C(=O)O)[C@@H]2C[C@@H]1CC3", "note": "(some centres undefined)", "activity change, negative = inhibition": "-9.66% (inactive)"}
{"smiles": "COc1ccc([C@@H]2c3cc(OC)c(OC)cc3C(=O)[C@H](C)C2C)cc1OC", "note": "(some centres undefined)", "activity change, negative = inhibition": "-3.53% [at 9.14 µM] (inactive)"}
{"smiles": "C[C@@H]1O[C@@H](Oc2c(-c3ccc(O)cc3)oc3cc(O)cc(O)c3c2=O)[C@H](O)[C@H](O)[C@H]1O", "activity change, negative = inhibition": "-2.11% (inactive)"}
{"smiles": "C/C1=C/[C@@H](C)[C@H](O)[C@@H](O)/C=C/CC/C=C/C(=O)O[C@@H]1[C@H](C)C(=O)/C=C/CC1CC(=O)NC(=O)C1", "activity change, negative = inhibition": "11.6% (inactive)"}
{"smiles": "C[C@]12CCC[C@](C)(C(=O)O)[C@@H]1CC[C@@]1(C)c3cocc3CC[C@H]21", "activity change, negative = inhibition": "-21.6% (inactive)"}
{"smiles": "C=C[C@](Cl)(CBr)CCC=C(C)C", "activity change, negative = inhibition": "-1.66% (inactive)"}
{"smiles": "CC(=O)O[C@H]1C[C@@]2(C)[C@@H](CC[C@H]3[C@@]4(C)C=CC(=O)[C@@H](C)[C@@H]4[C@H](OC(C)=O)C(=O)[C@@]32C)/C1=C(\\CCC=C(C)C)C(=O)O", "activity change, negative = inhibition": "-0.717% (inactive)"}
{"smiles": "COc1ccc([C@@H]2CC(=O)c3c(cc(O)c(C/C=C(\\C)CCC=C(C)C)c3O)O2)cc1", "activity change, negative = inhibition": "-26.8% [at 9.14 µM] (inactive)"}
{"smiles": "O=C1OC(CCO)c2cccc(O)c21", "note": "(centres undefined)", "activity change, negative = inhibition": "18.4% (inactive)"}
{"smiles": "[C-]#[N+][C@@]12C(=O)[C@@H]3[C@@H](O[C@@]4(C(=O)N(C)c5cccc1c54)C3(C)C)C(=O)[C@@]2(C)C=C", "activity change, negative = inhibition": "42.5% (inactive)"}
